# Results from the OligoGym collection.
# Molecular target: SLC6A17
# Assay: pooled miR-30 sensor sort-seq; sequence = guide strand
# Details: shRNA
# Also: reference of the scale not given here.
row,Sequence,sensor-assay potency score (higher = more potent)
1,TATATAGTGCCACACACCGATG,-1.62
2,TACATCTCCATGTAGTCCTTTG,-1.15
3,TAGTGCCACACACCGATGCTGC,-1.34
4,TTTCTCAGCATTCTCGACCACA,-0.65
5,TTCTTGGTTCCATAAATCCAGG,-1.41
6,ATATATAGTGCCACACACCGAT,0.0995
7,AAGAAGAACATGACGGACCAGA,0.0729

# Molecular target: SLC6A18
# Assay: as above
# Details: shRNA
row,Sequence,sensor-assay potency score (higher = more potent)
1,TGAACAAGTAGATGAGTCCTTT,-0.149
2,TAGAGCTTCTCCTGACGCGAGG,-1.31
3,TGAAGTAAATCACCTTCCCTGT,-0.768
4,TAAACGACACCCACAACCTCGA,-0.526
5,ATGGTGTTGTAGTACAGGCTGA,-0.98
6,TTGTATCTCAGTGGCTTCCAGA,-0.724
7,TTGTCGAAAATCTCCAGCCAGT,-1.14
8,TTGTAGTACAGGCTGATCAGGA,-0.436
9,TTCAGTGTCTGCCGGTACCAGA,-1.1
10,ATTAGTTGCTTTGAACCCCAGG,-0.521
11,ATTGTCGAAAATCTCCAGCCAG,-0.569

# Molecular target: SLC6A3
# Assay: as above
# Details: shRNA
row,Sequence,sensor-assay potency score (higher = more potent)
1,TTGTTGGTGAACTTGTTGTAGC,-0.855
2,TTTTGTAGCACAGGTAGGGGAA,-0.466
3,TAGATGATGAAGATCAGCCCTG,-0.145
4,ATCTGCTGGATGTCGTCGCTGA,-0.478
5,TTACAGCAACACAAGACACGGC,0.179
6,TTTCCTGGTGAGACATACCAGG,-1.03
7,TAGCAGTTGTTGGTGAACTTGT,-0.216
8,TTTTTGTAGCACAGGTAGGGGA,-0.961
9,TTCGCAAACATAAAAACTGTTG,-1.05
10,TTGGTGAACTTGTTGTAGCTGG,0.547
11,TATTCTTGTAAACAAAAACTGC,-1.01
12,TATTGATGTGGCACGCACCTGA,-0.154

# Molecular target: SLC7A11
# Assay: as above
# Details: shRNA
row,Sequence,sensor-assay potency score (higher = more potent)
1,TACTTCTTCAGTAACAAAGTTG,-0.481
2,TAAAGTTCTGCGTTTGACCTTT,0.169
3,TTTAGGACCATCACTACAGTTA,-0.265
4,TTTGTATCGAAGATAAATCAGC,-1.16
5,TATATGTGTAATGACCTCCAGA,-0.907
6,TAATGGACCAAAGACTTCCAAA,-1.33
7,ATAATTATCAGAATTGCTGTGA,0.593
8,TTAATTAGCTGCATAACTCCAG,0.313
9,TAATACTTGAATCTCTTCCTGA,0.636
10,TAATTAGCTGCATAACTCCAGG,-0.703
